D2 antagonist: antagonizes the human D2 dopamine receptor; HEK293 TREx D2 cells, calcium flux, dopamine EC80; inhibition, % at 10 µM; 2% of 340,000 active; AID 485344; in the data active = inhibition above about 30%; inactive = below that, where a call was filed; also: 0% is about no effect
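Read-out: kinetic calcium fluorescence (1 cycle/s) in inducible HEK293 T-REx D2 cells after an EC80 dopamine addition that followed 180 s compound preincubation. Loss of the dopamine response indicates antagonism.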
D2 PAM-1: human D2 receptor positive allosteric modulation; DiscoveRx D2 beta-arrestin cells, luminescence, 90 min; 100% = 57 uM dopamine signal; potentiation, % (concentration not given with the values); 0.23% of 360,000 active; AID 624464; in the data active = potentiation above about 50%; inconclusive = mostly about 30% to 49%
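PathHunter beta-arrestin assay in DiscoveRx D2 cells. Compounds were added with an EC20 of dopamine (50 nM final) for 90 min at 37 deg C. Luminescence was read 1 h after detection reagent, with 57 uM dopamine as the EC100 control.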
D2 ag-1: human D2 receptor agonism in beta-arrestin assay; DiscoveRx PathHunter D2 beta-arrestin, luminescence, 90 min; 100% = 57 uM dopamine signal; AID 624465; 0.084% of 360,000 active; P14416; activation, % (concentration not given with the values); in the data active = activation above about 40%; inconclusive = between about 15% and that limit
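DiscoveRx PathHunter D2 beta-arrestin cells (2,100/well) attached overnight, then compound-stimulated 90 min at 37 C in HBSS/10 mM HEPES/0.1% Tween-20 buffer; beta-galactosidase complementation read by luminescence after 1 h at ambient temperature. Dopamine 57 uM final (EC100) as control.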
D2 ag-2: activates the human D2 dopamine receptor; P14416; HEK293 T-REx D2 cells, calcium flux agonist mode; activation, % at 2 µM; 0.53% of 340,000 active; AID 485358;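 active = activation over 3 SD above normal in the single-dose calcium agonist read, cut at about 30% in these data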; also: 0% is about no effect
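Calcium-flux readout, 1 cycle/sec over 180 s following compound pin transfer, in inducible HEK293 Trex D2 cells (force-coupled); dopamine controls included. Positive calcium responses during this window marked compounds as potential agonists.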
D2 PAM-2: positive allosteric modulators of human D2 dopamine receptor; P14416; HEK293 T-REx D2, calcium flux, EC20 dopamine potentiation; potentiation, % at 10 µM; 0.34% of 340,000 active; AID 485347;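 active = potentiation over 3 SD above the plate norm, cut at about 30% in these data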; also: 0% is about no effect
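Tetracycline-induced HEK293 T-REx cells force-coupled to calcium signalling expressed D2; compounds were pin-added after a 10 s baseline, read kinetically 180 s, then an EC20 dopamine challenge followed with a further 180 s calcium read.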
LDHA block: LDHA (human) enzyme inhibition. P00338. purified LDHA, NADH/diaphorase-resazurin fluorescence; stronger effect = lower value. activity change, % (values are at about 110 or 230 µM). 0.15% of 480,000 active; in the data active = activity change below about -30%; inconclusive = mostly about -25% to -30%;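 also: plate controls were DMSO wells for no effect and wells without enzyme for full effect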
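LDH5 2 nM; NADH 0.06 mM, pyruvate 0.2 mM; 200 mM Tris pH 7.4, EDTA, Tween-20; 5 min RT. Detection: diaphorase 0.133 mg/mL + resazurin 37 µM, fluorescence ex540/em590 at 0 and 20 min; normalized to enzyme-free and DMSO wells.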
D3 arrestin ag: confirmation of human D3 dopamine receptor agonists, beta-arrestin | shares compounds with D2 ag-2 | Potency, µM (highest dose often 76.9 µM), inactives show top-dose activation, most hits filed as activators | DiscoveRx D3 beta-arrestin cells, luminescence, 90 min | 4% of 2,300 active;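 also: potency is read from the fitted curve at half-maximal effect; 100% = dopamine control response; nearly all actives have a fitted effect of over 70% in size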
Target sequence (P35462 whole entry, looked up): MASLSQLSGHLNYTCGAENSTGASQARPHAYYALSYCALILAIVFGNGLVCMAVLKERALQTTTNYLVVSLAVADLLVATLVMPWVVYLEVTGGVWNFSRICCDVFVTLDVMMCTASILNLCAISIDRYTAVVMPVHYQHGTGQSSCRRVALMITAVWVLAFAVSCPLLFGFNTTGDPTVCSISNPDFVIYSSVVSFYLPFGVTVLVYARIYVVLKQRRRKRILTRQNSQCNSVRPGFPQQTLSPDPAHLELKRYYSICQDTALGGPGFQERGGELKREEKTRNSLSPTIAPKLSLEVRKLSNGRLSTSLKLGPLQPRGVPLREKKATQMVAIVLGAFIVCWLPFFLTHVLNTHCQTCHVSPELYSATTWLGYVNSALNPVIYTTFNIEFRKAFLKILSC
D2 ag-3: activates human D2 dopamine receptor in D3 counterscreen. Potency, µM (highest dose often 76.9 µM), for inactives: at the top dose activation, hits mostly activators. shares compounds with D2 ag-2. 5.9% of 2,300 active. AID 720507. DiscoveRx PathHunter D2 beta-arrestin, luminescence, 90 min; response scale: percent relative to full dopamine signal; also: potency is read from the fitted curve at half-maximal effect; % of control where 0% means no effect; nearly all actives have a fitted effect of over 70% in size
* marks the source's active call; other numbers are inactive results. The list is not random: actives were taken first. Their share in the collection is about 2.1%. Unless noted, calls follow the shape of the dose curve; as a rule, active = well fitted activation curve with a large enough effect; inconclusive = small, poorly fitted or top-dose-only effect; inactive = flat fitted curve, though single readings scatter.

How did COc1ccccc1N1CCN(CC(=O)Nc2ccc(C)c(F)c2)CC1 do in these assays?
D2 antagonist: -8.0; D2 PAM-1: -36.6; D2 ag-1: -3.6; D2 ag-2: -1.0; D2 PAM-2: 0.3; LDHA block: -9.0

How did CCOc1cc(C)ccc1OCc1nnc(SCC(=O)c2cccc([N+](=O)[O-])c2)n1CC do in these assays?
D2 antagonist: -14.6; D2 PAM-1: -9.5; D2 ag-1: -2.1; D2 ag-2: -1.0; D2 PAM-2: 9.9; LDHA block: -4.4

Results for CCC(C)c1ccc(OCC(=O)Nc2cccc(C(=O)Nc3ccc(C(=O)O)cc3)c2)cc1 (stereo not drawn) ?
D2 antagonist: 4.8; D2 PAM-1: -11.7; D2 ag-1: 2.8; D2 ag-2: 64.0*; D2 PAM-2: -25.6; LDHA block: -1.1; D3 arrestin ag: 21.6%; D2 ag-3: 0.7%

Results for O=c1oc2ccccc2c(NC2CCCCC2)c1NS(=O)(=O)c1ccccc1 ?
LDHA block: -0.9

What do the screens show for `COc1ccc(C(=O)c2sc(Nc3ccccc3)c(C(N)=O)c2N)cc1`?
LDHA block: -1.3

How did COc1ccccc1N1CCN(CCC(=O)Nc2ccc3c(c2)OCO3)CC1 do in these assays?
D2 antagonist: 79.7*; D2 PAM-1: -15.5; D2 ag-1: -0.8; D2 ag-2: 55.1*; D2 PAM-2: -18.5; LDHA block: -5.8; D3 arrestin ag: -4.0%; D2 ag-3: 0.8%

Results for CC(=O)Nc1ccc(S(=O)(=O)NCCC(=O)NCCOc2ccccc2)cc1 ?
D2 antagonist: -3.3; D2 PAM-1: -2.9; D2 ag-1: 4.5; D2 ag-2: 15.2; D2 PAM-2: -9.9; LDHA block: -8.2; D3 arrestin ag: -3.1%; D2 ag-3: 12.0%

How did C(#CC(c1ccccc1)(c1ccccc1)C1CCCCC1)CN1CCOCC1 do in these assays?
LDHA block: 5.2

How did CCc1c(C)nc(N)n2c(SCC(=O)Nc3ccccc3OC)nnc12 do in these assays?
D2 antagonist: 4.7; D2 PAM-1: -3.6; D2 ag-1: -1.3; D2 ag-2: -1.3; D2 PAM-2: -2.0; LDHA block: 0.6

What do the screens show for `CCNc1c(NC(=O)Nc2ccc(Br)cc2F)c(=O)oc2ccccc12`?
LDHA block: -1.1

How did O=C(CN1CCN(c2ccccc2F)CC1)Nc1ccccc1F do in these assays?
D2 antagonist: -1.2; D2 PAM-1: -34.5; D2 ag-1: 1.0; D2 ag-2: 22.5; D2 PAM-2: -22.1; LDHA block: 2.6; D3 arrestin ag: -9.0%; D2 ag-3: -0.1%

What do the screens show for `Cc1ccc(Cn2c(=O)c3ccccc3n3c(CCC(=O)NCCN4CCOCC4)nnc23)cc1`?
D2 antagonist: -11.1; D2 PAM-1: -7.7; D2 ag-1: 5.0; D2 ag-2: 62.7*; D2 PAM-2: -27.2; LDHA block: -2.9; D3 arrestin ag: -7.7%; D2 ag-3: -0.8%

How did c1ccc(CCN(Cc2ccccc2)Cc2ccc(OCc3ccccc3)cc2)cc1 do in these assays?
LDHA block: -1.3

Results for O=C1NCCCN1Cc1ccc(F)cc1 ?
D2 antagonist: 17.3; D2 PAM-1: -9.6; D2 ag-1: -1.4; D2 ag-2: -0.4; D2 PAM-2: 11.5; LDHA block: -5.1

How did O=C(NCCc1c[nH]c2ccccc12)c1cnc2ccccc2n1 do in these assays?
LDHA block: 2.7

How did Cc1nn(-c2ccccc2)c(C)c1/C=N/N1CCN(c2ccccn2)CC1 do in these assays?
D2 antagonist: 15.8; D2 PAM-1: -2.1; D2 ag-1: 9.2; D2 ag-2: 19.0; D2 PAM-2: 2.3; LDHA block: -8.2; D3 arrestin ag: inconclusive; D2 ag-3: 17.4%

How did Nc1nc(CN2CCN(c3ccccn3)CC2)nc(Nc2ccc(Cl)cc2)n1 do in these assays?
D2 antagonist: 73.8*; D2 PAM-1: 55.7*; D2 ag-1: 41.2*; D2 ag-2: 90.4*; D2 PAM-2: -27.7; LDHA block: 2.5; D3 arrestin ag: -3.0%; D2 ag-3: 17.8µM*

What do the screens show for `C(#CCN1CCN(C(c2ccccc2)c2ccccc2)CC1)COC(c1ccccc1)c1ccccc1`?
LDHA block: 1.2

How did CCC(CNC(=O)Cn1cnc2c1c(=O)n(C)c(=O)n2C)c1ccccc1 (stereo not drawn) do in these assays?
LDHA block: 4.9

Results for O=S(=O)(c1cc(Cl)ccc1Cl)N1CCc2ccccc21 ?
D2 antagonist: 37.4*; D2 PAM-1: 1.7; D2 ag-1: -1.1; D2 ag-2: 61.1*; D2 PAM-2: -16.9; LDHA block: 1.2; D3 arrestin ag: -4.7%; D2 ag-3: 4.0%

How did O=C(/C=C/c1ccco1)N1CCCC(c2ccccc2)C1 (stereo not drawn) do in these assays?
D2 antagonist: 55.8*; D2 PAM-1: 2.9; D2 ag-1: -0.5; D2 ag-2: 57.4*; D2 PAM-2: -13.2; LDHA block: 1.0; D3 arrestin ag: 12.3%; D2 ag-3: 9.3%

What do the screens show for `CCN(CC)c1ccc(/C=N/NC(N)=S)cc1`?
LDHA block: -2.1

What do the screens show for `CC(Sc1ccc2ccccc2n1)C(=O)NC1(C#N)CCCCC1` (stereo not drawn)?
LDHA block: 12.5

Screens as filed in PubChem.
